The results in this text go back to PubChem BioAssay.

Active and inactive are the calls of the source.

Assay [1] can be described thus: small molecules captured by biotinylated probe aFSTL3 – biochemical, small-molecule microarray, fluorescence 635/667, stem cell growth factor project, primary screen (AID 1064).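 Also: measures binding of the biotinylated anti-FSTL3 antibody to printed compounds.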 The settings on record: higher = more signal.
Assay [2] can be described thus: binders from COS7 lysate, DM2A8 probe, primary screen, torsin A project, cell lysate, small-molecule microarray, fluorescence 635/667 (AID 1065). The following applies: higher = more signal, COS7 lysate expressing mutant human TOR1A.
Assay [3] is described as follows: small molecules captured by biotinylated probe aFGF2 – biochemical, small-molecule microarray, fluorescence 635/667, stem cell growth factor project, primary screen (AID 1067).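 Also: measures binding of biotinylated aFGF2 protein to printed compounds on slides; z-score merges feature fluorescence and signal-to-noise across triplicate slides.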 The following applies: higher = more signal.
Assay [4] can be described thus: small molecules captured by biotinylated probe aFGF10 – biochemical, small-molecule microarray, fluorescence 635/667, stem cell growth factor project, primary screen (AID 1071).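 Also: score merges 667 nm spot intensity and signal to noise from triplicate slides.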 The settings on record: higher = more signal.
The target in assay [5] is Neurogenic locus notch homolog protein 2 (Homo sapiens) (UniProt Q04721). Description: small molecules binding Notch2 protein – biochemical, small-molecule microarray, 635 nm fluorescence, stem cell growth factors, primary screen (AID 1073). The settings on record: higher = more signal.
Sequence of Neurogenic locus notch homolog protein 2 (Homo sapiens) (Q04721 whole entry, looked up, canonical isoform): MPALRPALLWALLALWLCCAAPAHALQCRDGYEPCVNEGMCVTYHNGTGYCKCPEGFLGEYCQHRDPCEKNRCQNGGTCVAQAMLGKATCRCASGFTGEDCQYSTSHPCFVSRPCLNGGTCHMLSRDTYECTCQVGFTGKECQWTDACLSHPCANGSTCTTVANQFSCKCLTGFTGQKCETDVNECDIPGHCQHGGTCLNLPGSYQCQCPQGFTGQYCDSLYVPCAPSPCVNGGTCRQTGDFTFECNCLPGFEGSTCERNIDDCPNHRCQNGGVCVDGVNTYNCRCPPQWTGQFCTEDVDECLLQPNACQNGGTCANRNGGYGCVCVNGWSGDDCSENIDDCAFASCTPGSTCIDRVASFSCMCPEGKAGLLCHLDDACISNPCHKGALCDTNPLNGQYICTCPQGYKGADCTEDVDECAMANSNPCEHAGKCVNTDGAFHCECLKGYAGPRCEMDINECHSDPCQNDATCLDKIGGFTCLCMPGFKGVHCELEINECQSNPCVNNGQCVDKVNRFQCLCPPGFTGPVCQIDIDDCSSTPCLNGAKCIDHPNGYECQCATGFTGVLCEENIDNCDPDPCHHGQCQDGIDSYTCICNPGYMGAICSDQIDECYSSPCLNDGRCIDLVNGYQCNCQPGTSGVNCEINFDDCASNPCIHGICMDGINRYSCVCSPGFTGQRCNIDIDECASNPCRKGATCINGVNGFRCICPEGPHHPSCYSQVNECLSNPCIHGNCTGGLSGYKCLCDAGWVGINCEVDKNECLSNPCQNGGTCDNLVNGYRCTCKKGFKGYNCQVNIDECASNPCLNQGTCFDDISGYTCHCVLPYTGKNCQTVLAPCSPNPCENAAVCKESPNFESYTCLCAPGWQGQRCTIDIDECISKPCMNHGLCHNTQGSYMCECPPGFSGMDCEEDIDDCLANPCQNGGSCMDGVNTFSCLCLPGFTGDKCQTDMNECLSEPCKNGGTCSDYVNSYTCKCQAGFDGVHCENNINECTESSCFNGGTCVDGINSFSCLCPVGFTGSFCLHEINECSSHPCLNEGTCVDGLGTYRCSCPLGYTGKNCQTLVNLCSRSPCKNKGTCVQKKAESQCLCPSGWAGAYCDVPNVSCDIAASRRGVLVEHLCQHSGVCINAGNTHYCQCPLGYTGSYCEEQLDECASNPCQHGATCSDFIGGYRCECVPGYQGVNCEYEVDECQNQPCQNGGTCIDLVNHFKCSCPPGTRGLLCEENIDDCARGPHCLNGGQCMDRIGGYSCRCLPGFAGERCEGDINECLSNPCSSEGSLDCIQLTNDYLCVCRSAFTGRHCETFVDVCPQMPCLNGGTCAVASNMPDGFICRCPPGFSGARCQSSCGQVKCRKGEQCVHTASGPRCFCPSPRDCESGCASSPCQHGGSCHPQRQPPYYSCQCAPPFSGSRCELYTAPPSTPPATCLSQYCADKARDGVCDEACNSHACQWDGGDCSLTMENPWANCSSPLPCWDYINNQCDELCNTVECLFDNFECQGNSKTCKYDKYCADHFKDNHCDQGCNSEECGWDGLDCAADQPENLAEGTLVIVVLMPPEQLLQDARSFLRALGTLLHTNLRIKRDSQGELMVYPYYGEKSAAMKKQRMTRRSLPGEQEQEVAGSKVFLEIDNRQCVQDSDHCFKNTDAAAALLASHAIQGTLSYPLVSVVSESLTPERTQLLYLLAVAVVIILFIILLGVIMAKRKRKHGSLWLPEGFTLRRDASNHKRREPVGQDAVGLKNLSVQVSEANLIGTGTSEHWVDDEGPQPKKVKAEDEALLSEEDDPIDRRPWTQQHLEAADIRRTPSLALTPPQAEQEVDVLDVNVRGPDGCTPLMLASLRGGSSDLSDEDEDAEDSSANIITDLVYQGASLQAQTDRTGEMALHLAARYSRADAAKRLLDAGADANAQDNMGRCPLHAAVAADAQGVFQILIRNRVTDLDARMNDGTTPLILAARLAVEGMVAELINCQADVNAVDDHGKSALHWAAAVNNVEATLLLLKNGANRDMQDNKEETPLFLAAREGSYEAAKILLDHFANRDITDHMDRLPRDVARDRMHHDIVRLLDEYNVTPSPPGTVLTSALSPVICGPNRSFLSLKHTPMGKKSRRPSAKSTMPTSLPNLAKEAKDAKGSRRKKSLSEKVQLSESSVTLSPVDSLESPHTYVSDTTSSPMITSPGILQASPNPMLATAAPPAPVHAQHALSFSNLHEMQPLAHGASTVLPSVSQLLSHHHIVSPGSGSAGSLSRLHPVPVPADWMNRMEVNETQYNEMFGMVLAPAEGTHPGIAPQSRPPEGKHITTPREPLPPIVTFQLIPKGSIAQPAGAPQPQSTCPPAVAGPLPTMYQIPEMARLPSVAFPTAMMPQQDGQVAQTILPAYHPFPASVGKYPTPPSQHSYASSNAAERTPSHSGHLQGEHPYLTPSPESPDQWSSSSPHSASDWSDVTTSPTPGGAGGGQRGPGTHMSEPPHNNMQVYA
Assay [6] concerns the target Pro-neuregulin-1, membrane-bound isoform (Homo sapiens) (UniProt Q02297). Description: small molecules binding neuregulin-1 protein – biochemical, small-molecule microarray, fluorescence 635/667, psychiatric disease protein project, primary screen (AID 1075).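 Also: score combines 667 nm spot fluorescence with signal to noise.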 The settings on record: NRG1 binding, 635 nm fluorescence, higher = more signal.
In assay [7] the test system is Neuregulin-1 EGF-like domain. Description: small molecules binding NRG1 EGF domain – biochemical, small-molecule microarray, 635 nm fluorescence, primary screen (AID 1081).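 Also: binding of the protein to compounds printed on small-molecule microarray slides.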 The settings on record: higher = more signal.
The nature of assay [8]: FRG1 expression reporter modulators in myotubes – cell-based, C2C12 myotubes, firefly/Renilla luciferase, luminescence, FRG1 inhibition for FSHD, primary screen (AID 1084). The following applies: FRG1 promoter luciferase, higher = more signal, called active from +8 up or from −8 down.
A short description of assay [9]: small molecules captured by biotinylated probe aFST – biochemical, small-molecule microarray, fluorescence 635/667, stem cell growth factor project, primary screen (AID 1086).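 Also: score merges 667 nm fluorescence with signal-to-noise of each printed compound spot.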 The settings on record: higher = more signal.
A short description of assay [10]: binders of probe aHhip on microarray, primary screen, stem cell growth factor project, biochemical, small-molecule microarray, fluorescence 635/667 (AID 1087).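 Also: score merges spot fluorescence at 667nm with spot signal to noise ratio.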 The following applies: higher = more signal.
In assay [11] the test system is PRMT1 (protein arginine N-methyltransferase 1). Description: small molecules binding arginine methyltransferase PRMT1 – biochemical, small-molecule microarray, 635 nm fluorescence, primary screen (AID 1088).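 Also: binding of Prmt1 protein to compounds spotted on small-molecule microarray slides.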 The following applies: higher = more signal.
Assay [12] in a line: growth effects on S. cerevisiae YJM789 – YJM789 clinical isolate, OD600, 24 h, basal, primary screen (AID 1089).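 Also: growth of clinical yeast isolate S. cerevisiae YJM 789 seeded 1000 cells per well; test concentration not given here.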 The following applies: higher = more signal, called active from +8 up or from −8 down.
Assay [13] can be described thus: S. pombe growth modifiers, basal conditions – strain 972, OD600, 24 h, no modulator, primary screen (AID 1090).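 Also: basal condition with compound alone and no growth modifier present; test concentration not given here.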 The settings on record: S. pombe 972 growth, higher = more signal, called active from +8 up or from −8 down.
Assay [14] is described as follows: budding yeast growth modifiers under rapamycin – strain BY4716, OD600, 96 h, primary screen (AID 1091). Also: test concentration not given here. The following applies: S. cerevisiae BY4716 + rapamycin, higher = more signal, called active from +8 up or from −8 down.
For assay [15], the target named is Torsin-1A-interacting protein 2 (Homo sapiens) (UniProt Q8NFQ8). Description: small molecules binding lysate-expressed LULL1 – cell lysate, human LULL1 lysate, 635/667 nm fluorescence, primary screen (AID 1092).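 Also: probe is lysate of COS7 cells overexpressing human LULL1; score merges per-feature 667 nm fluorescence with signal-to-noise.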 The following applies: small-molecule microarray, hLULL1 lysate binding, 635 nm fluorescence; higher = more signal.
Sequence of Torsin-1A-interacting protein 2 (Homo sapiens) (Q8NFQ8 whole entry, looked up): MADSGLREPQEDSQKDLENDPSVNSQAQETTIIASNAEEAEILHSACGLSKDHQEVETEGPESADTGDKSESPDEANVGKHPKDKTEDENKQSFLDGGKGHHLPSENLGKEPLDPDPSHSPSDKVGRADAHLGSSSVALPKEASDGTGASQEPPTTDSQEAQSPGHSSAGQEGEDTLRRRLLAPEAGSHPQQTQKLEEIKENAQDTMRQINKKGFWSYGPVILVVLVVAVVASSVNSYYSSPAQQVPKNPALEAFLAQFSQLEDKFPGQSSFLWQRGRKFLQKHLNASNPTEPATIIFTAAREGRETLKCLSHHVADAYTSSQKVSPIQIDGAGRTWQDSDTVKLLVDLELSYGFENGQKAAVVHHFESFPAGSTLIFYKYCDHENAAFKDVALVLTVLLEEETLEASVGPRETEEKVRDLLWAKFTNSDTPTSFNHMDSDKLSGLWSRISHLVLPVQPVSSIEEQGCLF
A short description of assay [16]: optical density change of DRC41 E. coli – strain DRC41, OD650, 24 h, E. coli filamentation project, primary screen (AID 1093).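 Also: MC1000 strain lacking acrAB efflux and sulA so SOS filamentation is blocked; test concentration not given here.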 The following applies: E. coli DRC41 growth, higher = more signal, called active from +8 up or from −8 down.
Assay [17] in a line: probe aLefty2 binding to arrayed compounds – biochemical, biotinylated probe, 635/667 nm fluorescence, primary screen (AID 1094).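 Also: score merges spot fluorescence near 667 nm with spot signal-to-noise ratio.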 The settings on record: small-molecule microarray, higher = more signal.
In assay [18] the test system is Noggin (protein binding on small-molecule microarray). Description: small molecules binding Noggin protein – biochemical, 635/667 nm fluorescence, primary screen (AID 1095).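 Also: score merges 667 nm feature fluorescence with signal to noise over triplicate slides.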 The following applies: 635 nm fluorescence, higher = more signal.
For assay [19], the target named is Neurogenic locus notch homolog protein 3 (Homo sapiens) (UniProt Q9UM47). Description: small molecules binding NOTCH3 protein – biochemical, 635/667 nm fluorescence, primary screen (AID 1096). The following applies: small-molecule microarray, 635 nm fluorescence, higher = more signal.
Assay [20] in a line: probe aEGFR binding to arrayed compounds – biochemical, biotinylated probe, 635/667 nm fluorescence, primary screen (AID 1097).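 Also: probe is a biotinylated anti-EGFR antibody binding compounds printed on slides; score combines fluorescence near 667 nm and signal to noise of each spot.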 The following applies: small-molecule microarray, higher = more signal.

Sequence of Pro-neuregulin-1, membrane-bound isoform (Homo sapiens) (Q02297 whole entry, looked up, the tested form may be a part, canonical isoform): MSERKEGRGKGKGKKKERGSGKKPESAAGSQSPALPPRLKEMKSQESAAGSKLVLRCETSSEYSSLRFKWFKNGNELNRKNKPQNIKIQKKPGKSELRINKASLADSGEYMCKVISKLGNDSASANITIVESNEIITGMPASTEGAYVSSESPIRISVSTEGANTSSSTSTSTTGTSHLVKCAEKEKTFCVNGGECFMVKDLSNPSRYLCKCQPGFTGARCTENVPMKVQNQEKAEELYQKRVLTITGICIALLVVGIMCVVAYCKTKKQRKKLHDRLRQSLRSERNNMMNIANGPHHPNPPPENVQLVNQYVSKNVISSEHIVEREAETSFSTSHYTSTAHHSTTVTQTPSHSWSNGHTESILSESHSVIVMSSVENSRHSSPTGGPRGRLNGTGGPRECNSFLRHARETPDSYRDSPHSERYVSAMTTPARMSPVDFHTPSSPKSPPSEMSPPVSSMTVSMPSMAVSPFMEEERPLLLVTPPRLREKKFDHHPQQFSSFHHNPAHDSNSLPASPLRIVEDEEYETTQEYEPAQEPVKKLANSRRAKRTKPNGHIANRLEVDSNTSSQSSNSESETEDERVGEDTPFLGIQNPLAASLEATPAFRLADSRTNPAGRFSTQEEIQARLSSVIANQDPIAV

With `COc1ccccc1CN1C(=O)c2ccccc2[C@@H](C(=O)NCCCN(C)C)[C@@H]1c1ccc(CO)cc1`, the composite z-score is -0.192 in assay [1]; 0.132 in assay [2]; -0.161 in [3]; 0.461 in assay [4]; -0.203 in assay [5]; 0.648 in [6]. In addition, the composite z-score in [7] is 0.695; in [9] it was 0.0644; in [10], -0.266; in assay [11] it was -1.06; in assay [15], -1.07; in [17], -0.135. The composite z-score in assay [18] was -0.649; in [19], -0.784; in assay [20], -0.111. Further, the z-score in [8] is -3.53 (inactive); in assay [12], -0.376 (inactive); in [13], -2.26 (inactive); in assay [14] it was -1.63 (inactive); in [16], 0.874 (inactive).

Turning to `COCCOC(=O)N1C(=O)[C@@]2(c3cc(C#CCCO)ccc31)[C@H](C(=O)N1CCc3cc(OC)c(OC)cc3C1)[C@H]1C(=O)O[C@H](c3ccccc3)[C@H](c3ccccc3)N1[C@@H]2c1ccccc1OCCO`, the composite z-score in assay [1] was -0.327; in [2], 0.255; in [3], -0.0336; in assay [4], 1; in assay [5], 1.47; in [6], 0.317. Moreover, the composite z-score in [7] was 1.19; in assay [9] it was 0.0205; in assay [10], -0.111; in assay [11], 1.55; in [15], 2.81; in assay [17], -0.0159. In addition, the composite z-score in [18] is 1.81; in assay [19], 1.1; in assay [20] it was -0.0564. For the same compound, the z-score was -0.742 (inactive) in assay [8]; 2.65 (inactive) in [12]; 1.65 (inactive) in [13]; 3.88 (inactive) in assay [14]; 0.156 (inactive) in assay [16].

As to `CCCCC(=C=CC[C@H](O)c1ccc(OCCO)cc1)C[C@H](O)c1ccccn1`, the composite z-score is -0.199 in [1]; 0.342 in assay [2]; -0.109 in assay [3]; 0.694 in assay [4]; 0.356 in assay [5]; 1.47 in [6]. Further, the composite z-score in assay [7] was 1.14; in [9], 0.763; in assay [10], 0.0854; in [11], 1.54; in [15], 1.72; in [17], -0.0094. The composite z-score in assay [18] turned out to be 0.266; in [19], 0.419; in assay [20], 0.165. The z-score is -0.865 (inactive) in assay [8]; 0.415 (inactive) in [12]; -1.18 (inactive) in assay [13]; -0.539 (inactive) in [14]; 0.493 (inactive) in assay [16].

`CN(C)C(=O)[C@@]1(CCS(=O)(=O)c2ccccc2)N=C(c2ccc(OCCCO)cc2)O[C@H]1c1ccccc1N=[N+]=[N-]`: the composite z-score is -0.35 in [1]; 0.259 in [2]; 0.167 in assay [3]; 0.792 in [4]; 1.32 in [5]; 1.55 in [6]. For the same compound, the composite z-score in assay [7] was 0.551; in assay [9], 1.49; in assay [10] it was -0.0994; in [11] it was 1.55; in [15], 3.1; in assay [17], 0.0554. Also, the composite z-score is 0.987 in assay [18], 1.11 in assay [19] and -0.0168 in assay [20]. Moreover, the z-score in assay [8] is 0.401 (inactive); in assay [12], -1.01 (inactive); in assay [13], -0.173 (inactive); in [14], 0.914 (inactive); in assay [16], 0.635 (inactive).

For `C=CC[C@@]1(C(=O)N(C)C)N=C(c2ccc(OCCCO)cc2)O[C@@H]1c1ccccc1`, the composite z-score in [1] was 0.733; in [2], 1.13; in [3], 0.0917; in assay [4], 0.794; in assay [5], 0.515; in [6] it was 2.08. Further, the composite z-score in assay [7] is 1.38; in assay [9], 0.598; in assay [10], 0.109; in assay [11], 0.52; in assay [15], 3.5; in assay [17], 0.363. Moreover, the figures for the composite z-score in [18], in [19] and in assay [20] were -0.474, -0.0401 and 0.464, respectively. Moreover, the z-score in [8] is -0.004 (inactive); in assay [12] it was -0.69 (inactive); in [13], -2.28 (inactive); in assay [14], -2.31 (inactive); in assay [16], -0.343 (inactive).
